Records with an inconclusive call do not appear. Calls of active or inactive are those of the source. Unless noted, the call rests on the fitted dose curve; in most records, active means well fitted curve in the direction sought with a large enough effect; inconclusive means small, poorly fitted or top-dose-only effect, or another doubt; inactive means no such curve, though single readings can be large; an effect the other way counts as inactive or inconclusive.
How the values were obtained:
[1] = target: Lysosomal acid glucosylceramidase (Homo sapiens) (UniProt P04062); assay: Glucocerebrosidase-p2 (AID 348; in the data active means potency below about 10 µM; further: potency means the concentration at half of the fitted maximal effect); settings: purified GBA, blue fluorogenic substrate, 40 min
Chain of Lysosomal acid glucosylceramidase (Homo sapiens) (P04062 whole entry, looked up): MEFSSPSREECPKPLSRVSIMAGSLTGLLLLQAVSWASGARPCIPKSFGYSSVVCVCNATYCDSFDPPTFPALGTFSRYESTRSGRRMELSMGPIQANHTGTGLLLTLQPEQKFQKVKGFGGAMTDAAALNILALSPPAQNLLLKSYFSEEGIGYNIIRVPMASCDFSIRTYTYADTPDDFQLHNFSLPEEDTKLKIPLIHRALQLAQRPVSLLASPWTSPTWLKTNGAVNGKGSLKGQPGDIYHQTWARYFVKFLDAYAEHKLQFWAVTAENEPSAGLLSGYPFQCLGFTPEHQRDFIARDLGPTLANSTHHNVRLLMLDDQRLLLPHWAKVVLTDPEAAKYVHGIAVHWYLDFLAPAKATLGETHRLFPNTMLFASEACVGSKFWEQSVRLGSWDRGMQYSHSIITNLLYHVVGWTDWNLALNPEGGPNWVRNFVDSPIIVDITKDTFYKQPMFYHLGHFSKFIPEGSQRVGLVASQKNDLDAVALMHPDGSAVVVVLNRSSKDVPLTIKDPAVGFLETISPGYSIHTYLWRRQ
How it was run: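 Compounds titrated from 0.6 nM upwards against 0.2 nM enzyme in pH 5.9 citric acid/KH2PO4, taurocholate, tween-20; blue fluorogenic substrate 80 uM, 40 min room temperature, stopped and read Ex 365/Em 440 for AC50.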

[2] = AP1 Signaling Pathway (AID 357; active means well fitted curve in either direction with a large enough effect, not every such curve was filed as active;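 further: ME-180 reporter cells stimulated with EGF at its EC50 level; on the % scale 0 is the no-effect control and ±100 the full control effect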); settings: ME-180 AP-1-bla reporter, EGF-induced, beta-lactamase ratio, 5 h; at 7.69 µM (top of the series) unless noted
How it was run: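 Read-out was the 460nm/530nm emission ratio (excitation 405nm) after CCF4 loading for 2.5 hours at room temperature. Cells carried an AP-1-driven beta-lactamase reporter, were stimulated with EC50 EGF plus compound for 5 hours, and AC50 values came from titrations.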

[3] = target: Cytochrome P450 1A2 (Homo sapiens) (UniProt P05177); assay: p450-cyp1a2 (AID 410; calls by dose curve; further: potency means the concentration at half of the fitted maximal effect;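 on activity change, negative = inhibition: -100% = full effect of reference inhibitor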); settings: recombinant CYP1A2, luciferin-ME demethylation, luminescence; series mostly up to 57 µM
Chain of Cytochrome P450 1A2 (Homo sapiens) (P05177 whole entry, looked up): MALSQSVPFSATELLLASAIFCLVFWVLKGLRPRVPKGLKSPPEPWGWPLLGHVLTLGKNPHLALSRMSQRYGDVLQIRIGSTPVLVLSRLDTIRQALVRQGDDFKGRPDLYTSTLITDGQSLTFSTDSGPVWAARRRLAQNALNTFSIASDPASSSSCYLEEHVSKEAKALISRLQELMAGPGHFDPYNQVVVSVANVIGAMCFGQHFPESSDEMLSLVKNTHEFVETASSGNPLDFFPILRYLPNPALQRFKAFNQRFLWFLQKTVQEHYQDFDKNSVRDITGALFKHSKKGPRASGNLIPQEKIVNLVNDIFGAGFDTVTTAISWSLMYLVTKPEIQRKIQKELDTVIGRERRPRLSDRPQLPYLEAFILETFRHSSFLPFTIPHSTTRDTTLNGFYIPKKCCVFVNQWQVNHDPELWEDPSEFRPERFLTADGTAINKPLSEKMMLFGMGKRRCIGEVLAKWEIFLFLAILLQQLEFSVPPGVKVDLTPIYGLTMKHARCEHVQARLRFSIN
How it was run: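 Luminescent readout of luciferin formed from Luciferin-ME by human CYP1A2; data normalized against complete inhibition by 57 uM furafylline. Enzyme 20nM, substrate 100uM at Km, 100mM KPO4 buffer, 60 min reaction at room temperature.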

[4] = NFAT Signaling Pathway (AID 444; active means well fitted curve in either direction with a large enough effect, not every such curve was filed as active;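 further: carbachol stimulus at about its EC50 of 1 µM final; on the % scale 0 is the no-effect control and ±100 the full control effect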); settings: Jurkat NFAT-bla M1, carbachol, beta-lactamase ratio, 5 h; at 7.69 µM (top of the series) unless noted
How it was run: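 Jurkat cells carrying an NFAT-driven β-lactamase reporter and co-transfected muscarinic M1 receptor were treated with compound plus carbachol (1 uM final, an EC50 level) for 5 h at 37 °C. CCF4 loading followed for 1 h at RT; 460/530 nm ratio gave %activity.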

[5] = Stat Signaling Pathway (AID 446; active means well fitted curve in either direction with a large enough effect, not every such curve was filed as active;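 further: ME-180 cervical cancer cells given 40 pM IL-6 alongside compound; SIE-controlled beta-lactamase reporter measured as 460/530 nm FRET emission ratio; on the % scale 0 is the no-effect control and ±100 the full control effect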); settings: ME-180 SIE beta-lactamase reporter, IL-6 stimulated, 5 h; at 7.69 µM (top of the series) unless noted
How it was run: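 ME-180 cells carrying a SIE-driven beta-lactamase reporter are stimulated with 40 pM IL-6 for 5 h at 37C in the presence of compound. The 460/530 nm FRET substrate ratio is read after 2.5 h at RT. Data are normalised to 300 pM IL-6 and to 125 nM JAK inhibitor controls.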

[6] = target: Glucocorticoid receptor (Homo sapiens) (UniProt P04150); assay: GR-GFP Redistribution (AID 450;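 active means compounds whose dose series gives a full or clear partial fitted curve of increased nuclear translocation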; further: potency means the concentration at half of the fitted maximal effect); settings: U2OS GR-GFP nuclear translocation, laser cytometry, 2 h
Chain of Glucocorticoid receptor (Homo sapiens) (P04150 whole entry, looked up, the tested form may be a part): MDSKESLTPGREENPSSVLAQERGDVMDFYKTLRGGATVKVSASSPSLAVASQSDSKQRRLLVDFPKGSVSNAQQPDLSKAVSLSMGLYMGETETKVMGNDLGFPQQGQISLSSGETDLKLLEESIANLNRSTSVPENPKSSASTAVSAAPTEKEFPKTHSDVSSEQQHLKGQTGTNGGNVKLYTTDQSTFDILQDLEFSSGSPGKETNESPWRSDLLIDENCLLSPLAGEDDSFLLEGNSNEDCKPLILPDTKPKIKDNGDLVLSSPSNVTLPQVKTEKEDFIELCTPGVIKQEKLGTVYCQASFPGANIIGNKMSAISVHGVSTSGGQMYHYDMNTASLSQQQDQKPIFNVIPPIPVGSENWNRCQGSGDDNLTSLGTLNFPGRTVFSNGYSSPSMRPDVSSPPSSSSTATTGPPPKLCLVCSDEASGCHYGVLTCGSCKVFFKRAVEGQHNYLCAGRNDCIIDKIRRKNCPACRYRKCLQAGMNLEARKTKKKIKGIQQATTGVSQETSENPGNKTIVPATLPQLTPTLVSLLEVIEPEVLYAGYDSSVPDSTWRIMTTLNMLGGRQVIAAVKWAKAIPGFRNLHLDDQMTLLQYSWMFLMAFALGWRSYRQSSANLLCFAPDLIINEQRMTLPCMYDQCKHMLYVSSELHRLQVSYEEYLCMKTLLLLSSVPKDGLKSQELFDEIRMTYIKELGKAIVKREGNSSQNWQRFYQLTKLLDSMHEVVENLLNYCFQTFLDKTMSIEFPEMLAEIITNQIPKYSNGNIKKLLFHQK

[7] = target: Glucocorticoid receptor (Homo sapiens) (UniProt P04150); assay: GR-EFC Redistribution (AID 451; calls by dose curve; further: potency means the concentration at half of the fitted maximal effect); settings: CHO-K1 GR-EFC translocation, beta-gal luminescence, 2 h
How it was run: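 CHO-K1 cells stably expressing nuclear-localized β-gal enzyme acceptor and GR fused C-terminally to the enzyme donor fragment; ligand-driven nuclear translocation restores β-gal by complementation. Compounds titrated up to 46 uM final, 2 h at 37 °C; luminescence read.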

[8] = target: Mitogen-activated protein kinase 10 (Mus musculus) (UniProt Q61831); assay: JNK3 AlphaScreen Assay (AID 530; active means well fitted curve in either direction with a large enough effect, not every such curve was filed as active;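 further: kinase came from lysate of stimulated human HepG2 cells; signal reports phosphorylation of biotinylated GST-cJun 1-79 at Ser73 with 10 µM ATP; on the % scale 0 is the no-effect control and ±100 the full control effect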); settings: JNK3 lysate, c-Jun phosphorylation; series mostly up to 57.1 µM
How it was run: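 Inhibitors reduce antibody binding to phosphorylated biotin-cJun, lowering AlphaScreen luminescence. Lysates from HepG2 cells pre-activated by IL-1beta plus TNF-alpha supplied JNK3; compounds were titrated.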

[9] = target: Cytochrome P450 3A4 (Homo sapiens) (UniProt P08684); assay: qHTS Assay for Inhibitors and Substrates of Cytochrome P450 3A4 (AID 884); settings: recombinant CYP3A4, Luciferin-PPXE luminescence; series mostly up to 57.1 µM; further: potency means the concentration at half of the fitted maximal effect; nearly all actives have a fitted effect of over 50% in size
Chain of Cytochrome P450 3A4 (Homo sapiens) (P08684 whole entry, looked up): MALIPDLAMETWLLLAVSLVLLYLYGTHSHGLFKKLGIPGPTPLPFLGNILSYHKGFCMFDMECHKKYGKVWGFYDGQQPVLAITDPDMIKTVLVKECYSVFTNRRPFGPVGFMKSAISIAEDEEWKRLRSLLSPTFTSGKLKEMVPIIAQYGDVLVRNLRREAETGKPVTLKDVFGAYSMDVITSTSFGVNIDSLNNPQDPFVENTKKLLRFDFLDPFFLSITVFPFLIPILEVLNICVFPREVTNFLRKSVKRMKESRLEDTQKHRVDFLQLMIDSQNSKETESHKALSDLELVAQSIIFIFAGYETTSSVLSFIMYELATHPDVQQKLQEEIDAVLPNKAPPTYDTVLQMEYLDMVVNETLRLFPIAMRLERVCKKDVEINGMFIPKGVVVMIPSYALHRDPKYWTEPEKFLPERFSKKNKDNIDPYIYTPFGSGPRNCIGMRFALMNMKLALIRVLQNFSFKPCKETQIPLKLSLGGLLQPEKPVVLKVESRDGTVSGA
How it was run: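 20 nM human CYP3A4 with 25 uM Luciferin-PPXE (at KM) in 200 mM KPO4, preincubated 10 min with compound; NADPH regeneration started a 60 min RT reaction. Luciferin detected by luminescence, normalized to 57 uM ketoconazole as full inhibition.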

[10] = target: Cytochrome P450 3A4 (Homo sapiens) (UniProt P08684); assay: qHTS Assay for Activators of Cytochrome P450 3A4 (AID 885); settings: recombinant CYP3A4, Luciferin-PPXE luminescence, 60 min; series mostly up to 57.1 µM; further: nearly all actives have a fitted effect of over 65% in size
How it was run: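 Human CYP3A4 (20 nM) with Luciferin-PPXE at 25 uM (its KM) in 200 mM KPO4; 10 min compound preincubation, then NADPH regeneration and 60 min reaction at RT. Luciferin read by luminescence; normalized to 57 uM ketoconazole full inhibition.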

[11] = qHTS Assay for Identification of Small Molecule Agonists for Hypoxia Response Element Signaling Pathway (AID 914; active means well fitted activation curve with a large enough effect in the signal ratio, with a control signal flat, not every such curve was filed as active; the % refers to the signal ratio; further: potency means the concentration at half of the fitted maximal effect; on activation: % of control where 0% means no effect); settings: ME-180 (cervical carcinoma) HRE-bla reporter, beta-lactamase ratio, CoCl2, 17 h; activation: stronger effect = higher value
How it was run: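 HRE-bla ME-180 assay for agonist-like enhancement of an EC50 CoCl2 stimulus: 17 h at 37 degrees Celsius, CCF4 for 2.5 h, ratiometric 460/530 nm signal converted to %Activity and fitted to AC50.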

[12] = Counterscreen qHTS for small molecule stabilizers of the endoplasmic reticulum resident proteome: GLuc-NoTag assay (AID 1508627); settings: Gaussia luciferase NoTag secretion counterscreen, luminescence, thapsigargin 100 nM for final 4 h; series mostly up to 76.4 µM;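 further: SH-SY5Y cells given compound then 100 nM thapsigargin to empty ER calcium; 0% = thapsigargin alone and -100% = DMSO vehicle control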
How it was run: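 SH-SY5Y cells stably expressing constitutively secreted GLuc (no SERCaMP tag) were pre-incubated 5 h, treated with compound for 19 h, then 100 nM thapsigargin for 4 h at 37C; medium GLuc read by coelenterazine luminescence.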

[13] = Confirmatory qHTS for small molecule stabilizers of the endoplasmic reticulum resident proteome: Secreted ER Calcium Modulated Protein (SERCaMP) assay (AID 1508628); settings: SERCaMP secreted luciferase ER calcium/proteostasis reporter; series mostly up to 76.3 µM; further: potency means the concentration at half of the fitted maximal effect; nearly all actives have a fitted effect of over 40% in size
How it was run: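 SH-SY5Y cells stably expressing GLuc-SERCaMP, treated 16 h with compound (primary 1.53, 7.67, 38.3 uM; confirmation 11 concentrations, up to 76.6 uM), then 100 nM thapsigargin for 4 h. Secreted Gaussia luciferase in medium read by coelenterazine luminescence.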

[14] = target: 3',5'-cyclic-AMP phosphodiesterase 4B (Homo sapiens) (UniProt Q07343); assay: qHTS Assay for Inhibitors of PDE-IV (AID 607; active means well fitted activation curve with a large enough effect in the main read-out, with a control signal flat, not every such curve was filed as active; further: % of control where 0% means no effect); settings: HEK293 ACTOne CNG channel cells, membrane potential fluorescence; series mostly up to 22.9 µM
Chain of 3',5'-cyclic-AMP phosphodiesterase 4B (Homo sapiens) (Q07343 whole entry, looked up): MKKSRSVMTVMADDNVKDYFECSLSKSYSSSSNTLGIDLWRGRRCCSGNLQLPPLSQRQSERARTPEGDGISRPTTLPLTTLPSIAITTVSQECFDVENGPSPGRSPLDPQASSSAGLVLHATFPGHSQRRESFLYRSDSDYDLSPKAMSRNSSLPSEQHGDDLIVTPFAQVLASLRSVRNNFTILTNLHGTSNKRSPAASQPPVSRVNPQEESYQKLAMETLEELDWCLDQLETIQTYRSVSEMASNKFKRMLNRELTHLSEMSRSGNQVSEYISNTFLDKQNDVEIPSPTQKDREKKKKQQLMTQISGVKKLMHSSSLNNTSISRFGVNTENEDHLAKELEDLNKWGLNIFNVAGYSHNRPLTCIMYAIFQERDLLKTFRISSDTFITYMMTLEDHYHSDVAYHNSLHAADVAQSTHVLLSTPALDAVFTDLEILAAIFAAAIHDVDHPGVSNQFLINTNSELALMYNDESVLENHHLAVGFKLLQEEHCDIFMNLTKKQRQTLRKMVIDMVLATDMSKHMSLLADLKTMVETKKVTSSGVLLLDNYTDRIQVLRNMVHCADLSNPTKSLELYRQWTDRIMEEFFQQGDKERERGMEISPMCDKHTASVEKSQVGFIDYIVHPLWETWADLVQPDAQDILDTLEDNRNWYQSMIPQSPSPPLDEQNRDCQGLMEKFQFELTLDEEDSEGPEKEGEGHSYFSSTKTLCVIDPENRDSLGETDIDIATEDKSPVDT
How it was run: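 HEK293 ACTOne cells with CNG channel (1000/well), endogenous PDE4; membrane potential dye, compounds up to 22.9 uM final. Fluorescence Ex 535/Em 590; RO 20-1724 (100 uM final) as reference.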

[15] = Confirmation and Secondary Assay for Modulators of Hemoglobin Beta Chain Splicing at IVS2 654 locus (AID 910); settings: HeLa EGFP-654 splicing reporter, GFP fluorescence, 48 h; series mostly up to 38.3 µM;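 further: per-well total GFP intensity by laser scanning cytometry after 2-day treatment; % of control where 0% means no effect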
How it was run: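 HeLa cells stably carrying EGFP interrupted by mutant beta-globin IVS2-654 intron (CMV-driven) were treated with compound for 2 days at 37C; corrected splicing was scored as total peak GFP intensity per well (488 nm excitation, 500-520 nm emission).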

[16] = Confirmation and Secondary Assay for Modulators of Hemoglobin Beta Chain Splicing at IVS2 705 locus (AID 930); settings: HeLa EGFP-705 splicing reporter, GFP fluorescence, 48 h; series mostly up to 38.3 µM;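 further: HeLa cells stably expressing the EGFP-705 splicing reporter; GFP fluorescence per well restored by corrected splicing of the IVS2-705 intron in EGFP; % of control where 0% means no effect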
How it was run: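 HeLa IVS2-705 EGFP reporter cells, 500/well, compound 2 d at 37C; correct splicing yields fluorescent EGFP. Control: 500 nM antisense PNA. Read-out: total peak GFP intensity.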

[17] = qHTS Assay for Lipid Storage Modulators (AID 1519; calls by dose curve); settings: Drosophila S3 cells, BODIPY lipid droplet/cell ratio, laser cytometry, cells loaded with oleic acid; for activity change, negative = inhibition: at 57.5 µM (top of the series)
How it was run: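 Cells seeded at 5,000 per well were treated with compounds over a concentration series and loaded with oleic acid (400 uM, as added). Lipid droplet fluorescence (488 nm excitation, 500-530 nm channel) was read by laser-scanning cytometry and normalized to 20 uM Triacsin C.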

[18] = target: Ubiquitin carboxyl-terminal hydrolase 1 (Homo sapiens) (UniProt O94782); assay: Inhibitors of USP1/UAF1: Pilot qHTS (AID 504865); settings: purified USP1/UAF1, Ub-rhodamine cleavage fluorescence; series mostly up to 54.9 µM;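 further: rhodamine fluorescence freed from ubiquitin-rhodamine substrate followed over time; top concentration of the series differs between compounds; on the % scale 0 is the no-effect control and ±100 the full control effect; nearly all actives have a fitted effect of over 35% in size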
Chain of Ubiquitin carboxyl-terminal hydrolase 1 (Homo sapiens) (O94782 whole entry, looked up): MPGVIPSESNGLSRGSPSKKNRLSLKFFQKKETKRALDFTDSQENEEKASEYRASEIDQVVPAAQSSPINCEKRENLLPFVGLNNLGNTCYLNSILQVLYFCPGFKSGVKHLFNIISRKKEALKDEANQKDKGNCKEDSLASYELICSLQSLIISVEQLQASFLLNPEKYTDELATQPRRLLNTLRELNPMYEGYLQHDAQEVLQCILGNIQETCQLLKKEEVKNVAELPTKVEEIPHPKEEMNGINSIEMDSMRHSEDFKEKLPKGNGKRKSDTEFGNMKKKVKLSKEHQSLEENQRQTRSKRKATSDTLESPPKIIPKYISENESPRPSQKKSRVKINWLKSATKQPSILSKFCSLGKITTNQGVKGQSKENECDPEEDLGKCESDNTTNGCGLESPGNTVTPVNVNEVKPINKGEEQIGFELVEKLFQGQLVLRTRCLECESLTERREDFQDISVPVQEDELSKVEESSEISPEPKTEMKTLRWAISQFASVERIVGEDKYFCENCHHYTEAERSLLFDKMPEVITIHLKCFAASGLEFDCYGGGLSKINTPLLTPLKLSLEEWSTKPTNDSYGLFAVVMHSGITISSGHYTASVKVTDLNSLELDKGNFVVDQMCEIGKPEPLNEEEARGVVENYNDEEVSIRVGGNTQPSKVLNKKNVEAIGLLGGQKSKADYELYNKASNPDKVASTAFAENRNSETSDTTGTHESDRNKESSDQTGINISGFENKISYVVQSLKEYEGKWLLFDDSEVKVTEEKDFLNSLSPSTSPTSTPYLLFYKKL
How it was run: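 USP1/UAF1 complex (1nM) preincubated with compound 15 min at room temperature, then Ub-Rho substrate (150nM final) added. Fluorescence read kinetically at 480/540 nm, 6 reads every 60 seconds. Buffer: 50mM HEPES pH 7.8, 0.5mM EDTA, 0.1 mg/ml BSA, 1mM TCEP, 0.01% Tween-20.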

[19] = Cell Viability qHTS for small molecule stabilizers of the endoplasmic reticulum resident proteome (AID 1508629); settings: cell viability counter-screen, 100 nM thapsigargin for final 4 h
[20] = measured here: cell count channel max response
[21] = measured here: lipid channel max response

For CN1CCN(c2ncc3nc(CCc4ccccc4)c(=O)n(Cc4ccc(F)cc4)c3n2)CC1, the Potency [1] was > 11.4 µM (inactive), the activity change, negative = inhibition [2] was 4.85% (inactive) and the Potency [3] was “inactive”. The activity change, negative = inhibition [4] was -12.2% (inactive), the activity, negative = inhibition [5] was -1.54% (inactive) and the Potency [6] was > 9.22 µM (inactive). The Potency [7] was > 46 µM (inactive), the outcome [8] was “inactive” and the Potency [9] was 5.01 µM (active). The Potency [10] was “inactive”, the activation [11] was -6.17% (inactive) and the Potency [12] was “inactive”. For the same molecule, the Potency [13] was 25.1 µM (active).
With O=c1c(-c2ccc(Cl)cc2)nc2cnc(Oc3ccccc3)nc2n1C1CC1 the Potency [1] was > 11.4 µM (inactive), the activity change, negative = inhibition [2] was -21% (inactive) and the activity change, negative = inhibition [4] was -2.33% (inactive). The activity, negative = inhibition [5] was -4.95% (inactive), the Potency [6] was > 9.22 µM (inactive) and the Potency [7] was > 46 µM (inactive). The outcome [8] was “inactive”, the Potency [14] was “inactive” and the Potency [12] was “inactive”. For the same molecule, the Potency [13] was 35.5 µM (active).
For CN(C)c1ccc(-c2nccc(NCCN3CCOCC3)n2)cc1, the Potency [1] was > 11.4 µM (inactive), the activity change, negative = inhibition [2] was -7.61% (inactive) and the Potency [3] was 1.26 µM (active). For the same molecule, the activity change, negative = inhibition [4] was 7.2% (inactive), the activity, negative = inhibition [5] was 11.1% (inactive) and the Potency [6] was > 46 µM (inactive). For the same molecule, the Potency [7] was > 46 µM (inactive), the Potency [14] was “inactive” and the Potency [10] was “inactive”. The outcome [15] was “inactive”, the activation [11] was -5.52% (inactive) and the outcome [16] was “inactive”. The activity change, negative = inhibition [17] was -20.5% (inactive), the max response [17, 20] was -10.5% and the max response [17, 21] was -26.5%. The Potency [18] was “inactive”, the Potency [12] was “inactive” and the max response [19] was 10.1% (inactive).
For O=c1c(-c2ccccc2)nc2cnc(N3CCNCC3)nc2n1C1CC1, the Potency [1] was > 11.4 µM (inactive), the activity change, negative = inhibition [2] was 27.1% (inactive) and the Potency [3] was 3.98 µM (active). The activity change, negative = inhibition [4] was 100% (inactive), the Potency [6] was > 9.22 µM (inactive) and the Potency [7] was > 46 µM (inactive). For the same molecule, the outcome [8] was “inactive”, the Potency [14] was “inactive” and the Potency [11] was 3.16 µM (active). The activity change, negative = inhibition [17] was 5.31% (inactive), the max response [17, 20] was 32.7% and the max response [17, 21] was 42.5%. For the same molecule, the Potency [12] was “inactive” and the Potency [13] was 39.8 µM (active).
With Cc1ccccc1-c1nc(N2CCNCC2)c2ccccc2n1 the Potency [1] was > 11.4 µM (inactive), the activity change, negative = inhibition [2] was 12.7% (inactive) and the Potency [3] was 5.01 µM (active). The activity change, negative = inhibition [4] was 2.71% (inactive), the activity, negative = inhibition [5] was -10.4% (inactive) and the Potency [6] was > 46 µM (inactive). The Potency [7] was > 46 µM (inactive), the outcome [8] was “inactive” and the Potency [14] was “inactive”. For the same molecule, the Potency [10] was “inactive”, the activity change, negative = inhibition [17] was 4.63% (inactive) and the max response [17, 20] was 23.8%. For the same molecule, the max response [17, 21] was 27.5%, the Potency [18] was “inactive” and the Potency [12] was “inactive”. The Potency [13] was 12.6 µM (active).
For COc1cccc(CN2CCN(C(=O)c3ccc(-c4ccccc4)cc3)CC2)c1OC, the Potency [12] was “inactive” and the max response [19] was 10.7% (inactive).

Reference: PubChem BioAssay (NCATS)
